Test results as given in PubChem BioAssay AID1159580 (chemical genetic matrix, 2015).
Values joined by “and” are separate entries in the source; they are usually repeats but may differ in a detail not shown here. Identical values can stand only once. The whole screen tested about 5,500 compounds, of which about 2,000 (36%) were called active. Inconclusive results (about 18%) are left out. Rule as the data show it: active = normalized growth mostly below about 0.91 (no sharp cut-off); inconclusive = no clear call, values can overlap the other calls; inactive = mostly above about 0.92. This is one part of the list.

Experiment: chemical genetic growth profiling, strain panel (AID 1159580);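 also: tested at 20 µM; growth read once vehicle control cultures reached saturation at 30 °C; 1 = growth at the plate median or of vehicle wells; lower values mean less growth of the strain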
Conditions: S. cerevisiae deletion strains, growth OD

Measured: normalized growth

Cc1ccc(-c2cc(C(F)(F)F)nn2-c2ccc(S(N)(=O)=O)cc2)cc1
inactive: locus YAL013W, strain DEP1, hits give low values 1 | locus YAL021C, strain ccr4, hits give low values 1 | locus YAL026C, strain drs2, hits give low values 1.03 | locus YAL030W, strain snc1, hits give low values 1.03 | locus YBL061C, strain skt5, hits give low values 1.02 | locus YBR009C, strain hhf1, hits give low values 1.03 | locus YBR021W, strain FUR4, hits give low values 1 | locus YBR023C, strain chs3, hits give low values 1.02 | locus YBR171W, strain sec66, hits give low values 1.05 | locus YBR229C, strain ROT2, hits give low values 0.992 | locus YBR231C, strain swc5, hits give low values 1.05 | locus YBR279W, strain paf1, hits give low values 1.02 | locus YCL011C, strain gbp2, hits give low values 1.03 | locus YCL016C, strain dcc1, hits give low values 1.03 | locus YCL029C, strain bik1, hits give low values 1.04 | locus YCL061C, strain MRC1, hits give low values 1.02 | locus YCL069W, strain vba3, hits give low values 1.03 | locus YCR088W, strain abp1, hits give low values 1.02 | locus YDL005C, strain med2, hits give low values 1.03 | locus YDL035C, strain GPR1, hits give low values 0.979 | locus YDL040C, strain nat1, hits give low values 1.03 | locus YDL074C, strain BRE1, hits give low values 0.975 | locus YDL101C, strain DUN1, hits give low values 1.02 | locus YDL134C, strain PPH21, hits give low values 0.999 | locus YDL185W, strain tfp1, hits give low values 1.02 | locus YDL192W, strain arf1, hits give low values 0.998 | locus YDR001C, strain nth1, hits give low values 1.02 | locus YDR069C, strain doa4, hits give low values 1.02 | locus YDR101C, strain arx1, hits give low values 1.01 | locus YDR137W, strain rgp1, hits give low values 1.02 | locus YDR150W, strain NUM1, hits give low values 1 | locus YDR159W, strain sac3, hits give low values 1.02 | locus YDR162C, strain NBP2, hits give low values 0.988 | locus YDR195W, strain ref2 1.05 | locus YDR297W, strain sur2, hits give low values 1.02 | locus YDR318W, strain mcm21, hits give low values 1.02 | locus YDR334W, strain swr1, hits give low values 1.04 | locus YDR335W, strain msn5, hits give low values 1.03 | locus YDR388W, hits give low values 1.01 | locus YDR392W, strain spt3, hits give low values 1.03 | locus YDR502C, strain sam2, hits give low values 1 | locus YEL003W, strain gim4, hits give low values 1.03 | locus YEL037C, strain rad23, hits give low values 1.03 | locus YEL061C, strain CIN8 (second series), hits give low values 1.04 | locus YEL061C, strain CIN8, hits give low values 0.994 | locus YER015W, strain faa2, hits give low values 1.03 | locus YER016W, strain bim1, hits give low values 1.03 | locus YER110C, hits give low values 1.02 | locus YER111C, strain swi4, hits give low values 1.05 | locus YER155C, strain BEM2 (second series), hits give low values 1.04 | locus YER155C, strain BEM2, hits give low values 1.01 | locus YER167W, strain BCK2, hits give low values 0.998 | locus YFR010W, strain ubp6, hits give low values 1.04 | locus YGL078C, strain dbp3, hits give low values 0.996 | locus YGL086W, strain mad1, hits give low values 0.991 | locus YGL167C, strain pmr1, hits give low values 1.04 | locus YGL173C, strain kem1, hits give low values 1.01 | locus YGL227W, strain vid30, hits give low values 1.04 | locus YGL240W, strain doc1, hits give low values 1.04 | locus YGL248W, strain PDE1, hits give low values 0.996 | locus YGL253W, strain hxk2, hits give low values 1.02 | locus YGR078C, strain PAC10, hits give low values 1.01 | locus YGR135W, strain pre9, hits give low values 1.02 | locus YGR229C, strain SMI1, hits give low values 0.998 | locus YGR252W, strain gcn5, hits give low values 0.962 | locus YHR013C, strain ard1, hits give low values 1.06 | locus YHR027C, strain rpn1, hits give low values 1.03 | locus YHR030C, strain SLT2, hits give low values 1.01 and 0.968 | locus YHR079C, strain IRE1 (second series), hits give low values 1.02 | locus YHR079C, strain IRE1, hits give low values 0.963 | locus YHR094C, strain hxt1, hits give low values 1.01 | locus YHR129C, strain ARP1, hits give low values 1 | locus YHR142W, strain chs7, hits give low values 1.03 | locus YHR200W, strain rpn10, hits give low values 1.01 | locus YIL066C, strain RNR3, hits give low values 0.994 | locus YIL073C, strain SPO22, hits give low values 0.994 | locus YIL125W, strain kgd1, hits give low values 1.01 | locus YIR030C, strain dcg1, hits give low values 1.01 | locus YJL092W, strain hpr5, hits give low values 1.02 | locus YJL095W, strain BCK1 (second series), hits give low values 1.02 | locus YJL095W, strain BCK1, hits give low values 1.04 and 0.974 | locus YJL115W, strain asf1, hits give low values 1.03 | locus YJL129C, strain trk1, hits give low values 1.06 | locus YJL134W, strain LCB3, hits give low values 1 | locus YJL154C, strain vps35, hits give low values 1.02 | locus YJL164C, strain tpk1, hits give low values 1.03 | locus YJL166W, strain qcr8, hits give low values 1.01 | locus YJL168C, strain set2, hits give low values 1.02 | locus YJL187C, strain SWE1 (second series), hits give low values 1.03 | locus YJL187C, strain SWE1, hits give low values 1.02 | locus YJR043C, strain POL32, hits give low values 1.01 | locus YJR066W, strain TOR1, hits give low values 0.974
